Results on 40 compounds are retold here after the supplement of paper PMC8975748.

Structures can show the parent of a compound that is named as a salt.

This assay deals with Saccharomyces cerevisiae BY4741 SeMeCo community. The assay can be described thus: z-score of subpopulation abundance vs DMSO median, subpopulation auxotrophic for LM; higher = larger share of this subpopulation than in DMSO controls. Conditions: 10 µM; 24 h; SM minimal medium; subpopulation (auxotrophy): LM. Here is the method:
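Fluorescent four-plasmid SeMeCo (self-establishing metabolically cooperating S. cerevisiae BY4741 community; plasmids pH-mRuby2, pL-mWasabi, pU-eCFP, pM-TagRFP657) was grown 24 h in minimal SM medium with each Selleck FDA-approved drug at 10 µM in 384-well plates. Cells were fixed and imaged by high-content confocal microscopy. For each auxotrophic subpopulation (and the prototroph), a z-score gives the deviation from the DMSO vehicle-control population median.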
For `CCN1CCN(c2cc3c(cc2F)c(=O)c(C(=O)O)cn3C2CC2)CC1` [Enrofloxacin], the “z-score of subpopulation abundance” value stood at 0.01.

`CCC(=O)O[C@@H]1CC(=O)O[C@H](C)C/C=C/C=C/[C@H](O)[C@H](C)C[C@H](CC=O)[C@H](O[C@@H]2O[C@H](C)[C@@H](O[C@H]3C[C@@](C)(O)[C@@H](OC(=O)CC)[C@H](C)O3)[C@H](N(C)C)[C@H]2O)[C@H]1OC` [Midecamycin]: the “z-score of subpopulation abundance” value was 0.61.

On to `CN(CCOc1ccc(NS(C)(=O)=O)cc1)CCc1ccc(NS(C)(=O)=O)cc1` [Dofetilide], for which the “z-score of subpopulation abundance” value worked out at 0.47.

Consider `CC(C)[C@H](N)C(=O)OCCOCn1cnc2c(=O)nc(N)[nH]c21` [Valaciclovir HCl], for which the “z-score of subpopulation abundance” value was -0.74.

Consider `Nc1nc(N)c2nc(-c3ccccc3)c(N)nc2n1` [Triamterene], for which the “z-score of subpopulation abundance” value amounted to 5.63.

Regarding `CC1(C)S[C@@H]2[C@H](NC(=O)Cc3ccccc3)C(=O)N2[C@H]1C(=O)O` [Benzylpenicillin potassium], the “z-score of subpopulation abundance” value is 0.02.

On to `CCCCCCCCCCCCCCCCCCOP(=O)([O-])OC1CC[N+](C)(C)CC1` [Perifosine (KRX-0401)], for which the “z-score of subpopulation abundance” value was determined as 1.78.

Turning to `Cc1onc(-c2c(F)cccc2Cl)c1C(=O)N[C@@H]1C(=O)N2[C@@H]1SC(C)(C)[C@@H]2C(=O)O` [Flucloxacillin sodium], the “z-score of subpopulation abundance” value was -0.65.

Take `COC(=O)C1=C(C)NC(C)=C(C(=O)OCC(C)C)C1c1ccccc1[N+](=O)[O-]` (stereo not given) [Nisoldipine]: the “z-score of subpopulation abundance” value was 1.4.

Consider `Fc1ccc([C@@H]2CCNC[C@H]2COc2ccc3c(c2)OCO3)cc1` [Paroxetine HCl], for which the “z-score of subpopulation abundance” value was -0.61.

Take `CC[C@H]1OC(=O)[C@H](C)[C@@H](O[C@H]2C[C@@](C)(OC)[C@@H](O)[C@H](C)O2)[C@H](C)[C@@H](O[C@@H]2O[C@H](C)C[C@H](N(C)C)[C@H]2O)[C@](C)(O)C[C@@H](C)[C@@H]2N[C@@H](COCCOC)O[C@H]([C@H]2C)[C@]1(C)O` [Dirithromycin]: the “z-score of subpopulation abundance” value was determined as 0.49.

For `Clc1ccc(CCC(Cn2ccnc2)Sc2c(Cl)cccc2Cl)cc1` (stereo not given) [Butoconazole], the “z-score of subpopulation abundance” value is -2.25.

As for `Cc1c(C)c2c(c(C)c1O)CCC(C)(CCCC(C)CCCC(C)CCCC(C)C)O2` (stereo not given) [Vitamin E], the “z-score of subpopulation abundance” value is -0.64.

As to `CC(C)[N+]1(C)[C@@H]2CC[C@H]1C[C@@H](OC(=O)C(CO)c1ccccc1)C2` (stereo not given in full) [Ipratropium Bromide], the “z-score of subpopulation abundance” value came to 0.93.

On to `NNc1nncc2ccccc12` [Hydralazine HCl], for which the “z-score of subpopulation abundance” value is -0.56.

Take `N=C(N)NS(=O)(=O)c1ccc(N)cc1` [Sulfaguanidine]: the “z-score of subpopulation abundance” value was -0.87.

For `Cc1ccc(O)c([C@H](CCN(C(C)C)C(C)C)c2ccccc2)c1` [Tolterodine tartrate], the “z-score of subpopulation abundance” value was 1.32.

Take `CN1CCN(c2c(F)cc3c(=O)c(C(=O)O)cn4c3c2OCN4C)CC1` [Marbofloxacin]: the “z-score of subpopulation abundance” value was -0.36.

With `O=C1CN(/N=C/c2ccc([N+](=O)[O-])o2)C(=O)N1` [Nitrofurantoin], the “z-score of subpopulation abundance” value is -0.69.

Turning to `CO/N=C(\C(=O)N[C@@H]1C(=O)N2C(C(=O)O)=C(CSc3nc(=O)c(O)nn3C)CS[C@H]12)c1csc(N)n1` [Ceftriaxone Sodium Trihydrate], the “z-score of subpopulation abundance” value was -0.18.

`O=C(O)CCC(=O)c1ccc(-c2ccccc2)cc1` [Fenbufen]: the “z-score of subpopulation abundance” value turned out to be 0.1.

For the compound `C=CCN1CCCC1CNC(=O)c1cc2nn[nH]c2cc1OC` (stereo not given) [Alizapride HCl], the “z-score of subpopulation abundance” value was -0.39.

Consider `C[C@@H](CN1CC(=O)NC(=O)C1)N1CC(=O)NC(=O)C1` [Dexrazoxane HCl (ICRF-187, ADR-529)], for which the “z-score of subpopulation abundance” value is -1.65.

Turning to `Cc1cc2c(s1)Nc1ccccc1N=C2N1CCN(C)CC1` [Olanzapine], the “z-score of subpopulation abundance” value worked out at 0.65.

On to `CC(C)(C)C(=O)OCOC(=O)[C@@H]1N2C(=O)[C@@H](/N=C/N3CCCCCC3)[C@H]2SC1(C)C` [Pivmecillinam hydrochloride], for which the “z-score of subpopulation abundance” value is -0.18.

Take `CN(C)CC(c1ccc(O)cc1)C1(O)CCCCC1` (stereo not given) [Desvenlafaxine]: the “z-score of subpopulation abundance” value was -0.57.

With `CC[C@H](C)C(=O)O[C@H]1C[C@@H](C)C=C2C=C[C@H](C)[C@H](CC[C@@H]3C[C@@H](O)CC(=O)O3)[C@H]21` [Lovastatin], the “z-score of subpopulation abundance” value is -0.13.

Consider `CCCOc1ccc(C(=O)OCCN(CC)CC)cc1N` [Proparacaine HCl], for which the “z-score of subpopulation abundance” value was -0.38.

For the compound `CCOc1ccc(NC(C)=O)cc1` [Phenacetin], the “z-score of subpopulation abundance” value is -1.19.

Regarding `CN(Cc1cnc2nc(N)nc(N)c2n1)c1ccc(C(=O)N[C@@H](CCC(=O)O)C(=O)O)cc1` [Methotrexate], the “z-score of subpopulation abundance” value was 1.07.

Regarding `CC[C@H]1OC(=O)C[C@@H](O)[C@H](C)[C@@H](O[C@@H]2O[C@H](C)[C@@H](O)[C@H](N(C)C)[C@H]2O)[C@@H](CCN2C[C@H](C)C[C@H](C)C2)C[C@@H](C)C(=O)/C=C/C(C)=C/[C@@H]1CO[C@@H]1O[C@H](C)[C@@H](O)[C@@H](OC)[C@H]1OC` [Tilmicosin], the “z-score of subpopulation abundance” value was determined as 0.46.

`CCOc1ccc2nc3cc(N)ccc3c(N)c2c1` [Ethacridine lactate monohydrate]: the “z-score of subpopulation abundance” value turned out to be 4.18.

On to `CO/N=C(\C(=O)N[C@@H]1C(=O)N2C(C(=O)O)=C(COC(N)=O)CS[C@H]12)c1ccco1` [Cefuroxime sodium], for which the “z-score of subpopulation abundance” value is -0.79.

Regarding `CCC(=O)c1c(O)cc(O)cc1O` [Flopropione], the “z-score of subpopulation abundance” value came out at 0.21.

Turning to `CC(C)COc1ccc(CNC(=O)N(Cc2ccc(F)cc2)C2CCN(C)CC2)cc1` [Pimavanserin], the “z-score of subpopulation abundance” value is -0.48.

As to `CC[C@@H]1C(=O)OC[C@@H]1Cc1cncn1C` [Pilocarpine HCl], the “z-score of subpopulation abundance” value was 0.75.

As for `O=C(O)Cc1ccccc1Nc1c(Cl)cccc1Cl` [Diclofenac Diethylamine], the “z-score of subpopulation abundance” value was -0.51.

Consider `CNCCC(Oc1ccc(C(F)(F)F)cc1)c1ccccc1` (stereo not given) [Fluoxetine HCl], for which the “z-score of subpopulation abundance” value is 0.

`O=C1c2c(O)ccc(O)c2C(=O)c2c(NCCNCCO)ccc(NCCNCCO)c21` [Mitoxantrone 2HCl]: the “z-score of subpopulation abundance” value was -5.45.

As for `Cc1onc(-c2c(Cl)cccc2Cl)c1C(=O)N[C@@H]1C(=O)N2[C@@H]1SC(C)(C)[C@@H]2C(=O)O` [Dicloxacillin Sodium], the “z-score of subpopulation abundance” value came out at 0.35.
